This is a sample that favours compounds with a hit; in the whole collection about 7.9% have one here.
FMDV antiviral: blocks foot and mouth disease virus | FMDV antiviral cell-based qHTS | Potency, µM (doses to about 57.9 µM), hits mostly inhibitors | 1.2% of 410,000 active | AID 1159524; calls by dose curve; tested in HEK293T cells; further: read-out not given here; nearly all actives have a fitted effect of over 45% in size
HCV inhibitor: blocks hepatitis C virus; 3.4% of 340,000 active; Huh7.5.1 HCVcc-Cre infection, luciferase reporter, 44 h; Potency, µM (titrated, usually from 41.8 µM), most hits filed as inhibitors; AID 651820
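1,000 cells/well; 4 h culture; + compound; + HCVcc-Cre (~0.5 moi); 44 h; luciferase substrate, RT 15 min; read 15 sec.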
Marburg entry inh: inhibitors of Marburg virus binding or cell entry. Marburg virus pseudotyped entry inhibition, cell reporter. Potency, µM (highest dose often 37.8 µM), usual class: inhibitors. 1.8% of 300,000 active; calls by dose curve; tested in HEK293 cells
HCMV inh: human cytomegalovirus inhibition; HFF cells, HCMV-luciferase reporter, 72 h; hits give low values; activity change, negative = inhibition, % at 57.5 µM; 4.5% of 410,000 active; AID 1259415; in the data active means activity change below about -60%; inconclusive means no clear call, values can overlap the other calls; inactive means above about -39%
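Screen run at 2 compound doses on HFFs infected with reporter HCMV, MOI 1 PFU/cell. Luciferase activity from cell lysates at 72 h post infection gave inhibition relative to buffer-only and Salinomycin wells.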
LASV entry inh: blocks Lassa virus binding to or entry into cells | Lassa virus pseudotype entry inhibition, cell reporter | Potency, µM (titrated, usually from 37.9 µM), hits mostly inhibitors | 1.2% of 300,000 active; calls by dose curve; tested in HEK293 cells; further: nearly all actives have a fitted effect of over 50% in size
HCV inh confirm: confirmation of hepatitis C virus inhibitors | shares compounds with HCV inhibitor | HCVcc-Cre infectious virus cell assay, luciferase, inhibition | Potency, µM (highest dose often 41.8 µM), usual class: inhibitors | 78% of 640 active | AID 720575; further: nearly all actives have a fitted effect of over 80% in size
HCV host tox: host cell cytotoxicity counter-screen for HCV inhibitors. Potency, µM (doses to about 41.8 µM), hits mostly inhibitors. AID 720576. HCV host cell line cytotoxicity counterscreen. shares compounds with HCV inhibitor. 22% of 640 active;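 further: 44 h compound exposure; nearly all actives have a fitted effect of over 55% in size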
Of the large screens only hits and unclear results are named; the others gave an inactive call (follow-up assays come after a bar, where shown). Unless noted, the call rests on the fitted dose curve; in most records, active means well fitted curve in the direction sought with a large enough effect; inconclusive means small, poorly fitted or top-dose-only effect, or another doubt; inactive means no such curve, though single readings can be large; an effect the other way counts as inactive or inconclusive.

COc1ccccc1CNC(=O)C(=O)NCC(c1ccc2c(c1)OCO2)N1CCOCC1 (stereo not drawn)	none (no result: HCV inhibitor, Marburg entry inh)
COc1ccc(OC)c(S(=O)(=O)NCC(c2ccc(N(C)C)cc2)N2CCOCC2)c1 (stereo not drawn)	none (no result: HCV inhibitor, Marburg entry inh)
COc1ccc(CN2CCC(N(CCc3ccccc3)Cc3ccccc3)CC2)c(OC)c1	FMDV antiviral 17.8µM, HCV inhibitor 2.51µM, Marburg entry inh inconclusive, HCMV inh -99.3 (no result: LASV entry inh) | HCV inh confirm 7.05µM | HCV host tox inconclusive
COc1cccc(C(=O)CC(=O)C(=O)Nc2ccc(C)cc2Cl)c1	none
Oc1ccccc1-c1nc(NCc2cccnc2)c2ccccc2n1	HCV inhibitor 5.62µM (no result: Marburg entry inh, LASV entry inh) | HCV inh confirm 12.5µM | HCV host tox inactive
Cc1cnc(NC(=O)C2CC(=O)N(c3cccc(Cl)c3)C2)s1 (stereo not drawn)	HCV inhibitor 3.16µM, HCMV inh -99.1 (no result: Marburg entry inh, LASV entry inh) | HCV inh confirm 8.87µM | HCV host tox 3.53µM
O=C(NCC1CCN(Cc2cccc(Cl)c2)CC1)Nc1ccccc1Cl	HCV inhibitor inconclusive, Marburg entry inh inconclusive
CCC(CO)Oc1cc(NC(=O)c2ccc(C)cc2)c2ncn(C(C)C)c2c1 (stereo not drawn)	HCV inhibitor inconclusive (no result: Marburg entry inh, LASV entry inh) | HCV inh confirm inconclusive | HCV host tox inactive
CCSc1ncc(Cl)c(C(=O)Nc2ccc(S(=O)(=O)Nc3ncccn3)cc2)n1	none
Cc1cc(C)n2nc(C(=O)N/N=C/c3cccc(Cl)c3)nc2n1	none
O=C(Nc1ncc(Cc2ccc(C(F)(F)F)cc2)s1)c1ccc(-c2cccc([N+](=O)[O-])c2)o1	FMDV antiviral inconclusive, HCV inhibitor 2.51µM, Marburg entry inh inconclusive, HCMV inh inconclusive | HCV inh confirm 12.5µM | HCV host tox inconclusive
CCSc1ncc(Cl)c(C(=O)Nc2ccc(S(=O)(=O)N3CCC(C)CC3)cc2)n1	FMDV antiviral inconclusive, Marburg entry inh inconclusive, HCMV inh inconclusive (no result: HCV inhibitor)
COc1ccc(C)cc1S(=O)(=O)N1CCN(c2cccc(Cl)c2)CC1	none (no result: HCV inhibitor)
Cc1c(C(=O)NCc2ccc3c(c2)OCO3)sc2nc(-c3ccccc3)cn12	none (no result: Marburg entry inh, LASV entry inh)
CC(Oc1ccc(Cl)cc1Cl)c1nc(-c2ccc(NC(=O)c3ccncc3)cc2)no1 (stereo not drawn)	FMDV antiviral 15.8µM, HCV inhibitor 2.82µM, Marburg entry inh inconclusive, HCMV inh -100.7, LASV entry inh inconclusive | HCV inh confirm 7.05µM | HCV host tox 11.2µM
Cc1[nH]n(-c2nc(-c3ccc(Cl)cc3)cs2)c(=O)c1N=Nc1ccc(O)cc1	FMDV antiviral 7.94µM, HCV inhibitor 1.78µM, Marburg entry inh inconclusive, LASV entry inh 11.2µM | HCV inh confirm 14.1µM | HCV host tox inactive
COC(=O)C1=C(c2ccc(-c3ccccc3)c(F)c2)C[C@@H]2CC[C@H]1N2C(=O)NCc1cccc2ccccc12	HCV inhibitor inconclusive (no result: Marburg entry inh, LASV entry inh) | HCV inh confirm 11.2µM | HCV host tox inactive
COc1cccc(NC(c2nnc(-c3ccccc3)o2)c2ccc(F)cc2Cl)c1 (stereo not drawn)	none (no result: HCV inhibitor)
CCCn1c(NC(=O)c2cccc(S(=O)(=O)N3CCCC3)c2)nc2ccccc21	FMDV antiviral 31.6µM, HCV inhibitor 5.01µM, Marburg entry inh 6.51µM, HCMV inh -96.9, LASV entry inh inconclusive | HCV inh confirm 9.95µM | HCV host tox 8.87µM
CCn1c2ccccc2c2cc(CN3CCOc4ccc(C(O)c5cccnc5)cc4C3)ccc21 (stereo not drawn)	none (no result: HCV inhibitor, Marburg entry inh, HCMV inh, LASV entry inh)
Nc1nc(Cl)cc(N2CCC(c3cc(-c4ccc(Cl)cc4)n[nH]3)CC2)n1	FMDV antiviral 15.8µM, HCV inhibitor 3.98µM, Marburg entry inh inconclusive, HCMV inh -103.7, LASV entry inh 6.51µM | HCV inh confirm 11.2µM | HCV host tox inconclusive
Cc1ccc(Cn2c(CO)cnc2SCc2cccc(F)c2)cc1	LASV entry inh inconclusive (no result: HCV inhibitor, Marburg entry inh)
COc1ccc(/C=N/NC(=O)c2ccc(CN3C(=O)c4cccc5cccc3c45)cc2)cc1O	HCV inhibitor inconclusive, Marburg entry inh inconclusive
CC(C)Cc1nc2oc3c(NCC(C)O)ncnc3c2c2c1CCCC2 (stereo not drawn)	HCV inhibitor inconclusive (no result: Marburg entry inh, LASV entry inh)
Cc1ccc(-c2c3c(=O)n(C)c(=O)n(C)c3c3cnc4ccccc4n23)cc1	none (no result: HCV inhibitor)
CCCc1nc2oc3c(NCC4CCCO4)ncnc3c2c2c1COC(C)(C)C2 (stereo not drawn)	HCV inhibitor inconclusive
CN(C)CCNC(=O)c1ccc(COc2ccc(Cl)cc2Cl)cc1	HCV inhibitor 7.94µM, Marburg entry inh 8.2µM, LASV entry inh inconclusive | HCV inh confirm 15.8µM | HCV host tox inactive
Cc1ccc(OCC(=O)NCC2(N(C)C)CCCCC2)cc1C	none (no result: HCV inhibitor)
Cc1nc2cc(NC(=O)[C@@H]3C[C@@H](Sc4ccccn4)CN3Cc3ccccc3F)ccc2s1	none (no result: HCV inhibitor, Marburg entry inh, HCMV inh, LASV entry inh)
Cc1cc(C)c(S(=O)(=O)Nc2ccc(-c3cn4ccccc4n3)cc2)c(C)c1	HCV inhibitor inconclusive, Marburg entry inh inconclusive, HCMV inh inconclusive | HCV inh confirm 22.3µM | HCV host tox inactive
O=C(NCC1CCCO1)c1cccc(Oc2ccccc2)c1 (stereo not drawn)	Marburg entry inh inconclusive
COc1cc(/C=N/NC(=O)c2ccc(CN3C(=O)c4cccc5cccc3c45)cc2)cc(OC)c1O	HCV inhibitor inconclusive (no result: Marburg entry inh, LASV entry inh) | HCV inh confirm inconclusive | HCV host tox inactive
O=C(NC1CCS(=O)(=O)C1)/C(=C/c1ccco1)NC(=O)c1ccccc1 (stereo not drawn)	HCV inhibitor 7.08µM | HCV inh confirm inactive | HCV host tox inactive
CN1CCc2nc(SCCOc3ccccc3)c(C#N)cc2C1	HCV inhibitor 3.55µM (no result: FMDV antiviral) | HCV inh confirm inconclusive | HCV host tox inactive
CCc1c(C)sc(NC(=O)c2cc(-c3ccc(OC)cc3)on2)c1C#N	Marburg entry inh inconclusive (no result: HCV inhibitor)
Cc1nc(-c2ccc(C(=O)Nc3cccc(Br)c3)cc2)cs1	HCV inhibitor 4.47µM, HCMV inh -67.9 (no result: Marburg entry inh, LASV entry inh) | HCV inh confirm 2.8µM | HCV host tox 3.96µM
OC(c1ccccc1)(c1ccccc1)C1CN2CCC1CC2 (stereo not drawn)	HCV inhibitor inconclusive, Marburg entry inh inconclusive
CCCSCCCNC(=O)c1ccc(Cn2c(=O)c3cccn3c3cccnc32)cc1	none (no result: HCV inhibitor, Marburg entry inh)
Clc1ccc(OCCN2CCCCC2)cc1Cl	Marburg entry inh inconclusive
ON=C1c2cc(OCCN3CCCCC3)ccc2-c2ccc(OCCN3CCCCC3)cc21	HCV inhibitor 3.16µM, Marburg entry inh 3.16µM, LASV entry inh inconclusive (no result: HCMV inh) | HCV inh confirm inconclusive | HCV host tox inactive
COC(=O)C1=C(c2ccc(-c3ccccc3)c(F)c2)C[C@@H]2CC[C@H]1N2C(=O)NCCNC(C)=O	none (no result: Marburg entry inh, LASV entry inh)
Cc1nn(Cc2c(F)c(F)c(F)c(F)c2F)c(C)c1NC(=O)c1ccc(COc2ccc(F)cc2)o1	FMDV antiviral inconclusive, HCV inhibitor 2µM, Marburg entry inh 3.66µM, HCMV inh inconclusive | HCV inh confirm 14.1µM | HCV host tox inactive
CN1CCc2nc(SCC(=O)Nc3cccc(F)c3)c(C#N)c(-c3cccs3)c2C1	HCV inhibitor inconclusive | HCV inh confirm inconclusive | HCV host tox inactive
